Giardia FBPA inh-1 – qHTS Assay for Inhibitors of Fructose-1,6-bisphosphate Aldolase from Giardia Lamblia; A8B2U2; purified Giardia FBPA; Potency, µM (titrated, usually from 59.6 µM), without a hit: top-dose activity, negative = inhibition, most hits filed as inhibitors; actives 0.71% (n = 290,000); note: % is set by controls: 0 for no effect and ±100 for the full control effect; nearly all actives have a fitted effect of over 55% in size
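Giardia FBPA (40 nM reagent) was preincubated 10 min at RT with compound (up to 57.5 uM final), then substrate plus GAPDH/TPI/NAD/arsenate coupling system with diaphorase/resazurin was added; resorufin fluorescence (525/598 nm) was read after 20 min.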
TbPYK inhibitor – qHTS of Trypanosoma Brucei Inhibitors; pyruvate kinase (Trypanosoma brucei), Q57TT1; TbPYK enzyme, Kinase-Glo Plus ATP luminescence, 45 min; Potency, µM (top dose mostly 76.8 µM), inactives show at the top dose activity, negative = inhibition, usual class: inhibitors; actives 0.12% (n = 410,000); note: % is set by controls: 0 for no effect and ±100 for the full control effect; nearly all actives have a fitted effect of over 50% in size
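Assay buffer: 50 mM TEA pH 7.2, 100 mM KCl, 10 mM MgCl2, 0.05% BSA, 0.01% Tween-20. Pyruvate kinase from T. brucei plus substrate met compound, then ADP (130 uM final). Luminescence was read post 45 min RT.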
NS1 inh – qHTS Assay for Inhibitors of Influenza NS1 Protein Function | Potency, µM (top dose mostly 46.1 µM), without a hit: top-dose activity, positive = more growth | actives 0.4% (n = 270,000) | AID 2326, 2010; calls by dose curve; note: actives are rising curves; nearly all actives have a fitted effect of over 50% in size
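In this qHTS, NS1 from influenza A is expressed in budding yeast, where it slows growth. Cells are switched from glucose to 2% galactose medium (pH 6.0, -URA), treated with compound, and growth recovery is read at OD600.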
LmPK inh – qHTS Assay for Inhibitors of Leishmania Mexicana Pyruvate Kinase (LmPK); AID 1721, 2009; purified LmPK, Kinase-Glo ATP luminescence, 1 h; actives 0.37% (n = 290,000); Potency, µM (titrated, usually from 57.5 µM), for the others: at the highest dose activity change, negative = inhibition, actives largely listed as inhibitors; Q27686; note: % is set by controls: 0 for no effect and ±100 for the full control effect
Target sequence (Q27686 whole entry, looked up): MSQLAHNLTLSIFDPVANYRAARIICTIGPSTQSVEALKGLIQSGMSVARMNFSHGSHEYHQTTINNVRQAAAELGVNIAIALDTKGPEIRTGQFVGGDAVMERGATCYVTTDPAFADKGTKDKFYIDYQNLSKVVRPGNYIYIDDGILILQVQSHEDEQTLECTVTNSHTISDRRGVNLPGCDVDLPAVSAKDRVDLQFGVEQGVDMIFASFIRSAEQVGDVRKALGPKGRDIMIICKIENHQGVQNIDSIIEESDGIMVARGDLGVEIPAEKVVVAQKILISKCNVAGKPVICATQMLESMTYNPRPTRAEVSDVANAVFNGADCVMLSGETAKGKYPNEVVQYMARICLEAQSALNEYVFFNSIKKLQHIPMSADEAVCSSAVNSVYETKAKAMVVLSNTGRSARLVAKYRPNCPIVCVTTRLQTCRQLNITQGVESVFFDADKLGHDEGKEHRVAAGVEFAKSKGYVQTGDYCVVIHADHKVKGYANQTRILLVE
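Kinase-Glo luminescence read after 1 h RT reaction of 0.1 nM LmPK with 0.5 mM PEP and 0.1 mM ADP. Activity scaled between uninhibited and enzyme-free controls.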
AMA1 RON2 block – qHTS for Inhibitors of AMA1-RON; Towards Development of Antimalarial Drug Lead: Primary Screen. AID 720542, 2013. Potency, µM (titrated, usually from 58.2 µM), for inactives: top-dose activity change, negative = inhibition, hits mostly inhibitors. AlphaScreen AMA1-biotinylated RON2 peptide binding. actives 0.2% (n = 360,000);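 note: 0% = vehicle wells and -100% = peptide control; nearly all actives have a fitted effect of over 45% in size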
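AMA1 (3D7) with his tag at 25 nM final met compounds first, then biotinylated RON2 peptide at 25 nM; detection used donor plus acceptor beads, 10 µg/mL apiece, read by AlphaScreen after 30 min at room temperature.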
Giardia growth – qHTS Assay for Inhibitors of Fructose-1,6-bisphosphate Aldolase from Giardia Lamblia: Giardia lamblia growth inhibition; shares compounds with Giardia FBPA inh-1; Giardia lamblia trophozoite growth inhibition; Potency, µM (highest dose often 57.5 µM), inactives show top-dose activity change, negative = inhibition, actives largely listed as inhibitors; actives 5% (n = 1,500);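 note: trophozoites exposed to compound for 48 h at 37 °C; % is set by controls: 0 for no effect and ±100 for the full control effect; nearly all actives have a fitted effect of over 70% in size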
Mammalian tox – qHTS Assay for Inhibitors of Fructose-1,6-bisphosphate Aldolase from Giardia Lamblia: Mammalian cellular toxicity; shares compounds with Giardia FBPA inh-1; mammalian cell viability counter-screen, qHTS; Potency, µM (doses to about 57.5 µM), for the others: at the highest dose viability change, negative = toxicity, actives largely listed as inhibitors; actives 4% (n = 1,500);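 note: Chinese hamster ovary cells used as mammalian cytotoxicity surrogate; viability measured as cellular ATP by luminescence; compound exposure lasted 48 h before reading; % is set by controls: 0 for no effect and ±100 for the full control effect; nearly all actives have a fitted effect of over 60% in size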
Giardia FBPA inh-2 – qHTS Assay for Inhibitors of Fructose-1,6-bisphosphate Aldolase from Giardia Lamblia: Primary screen confirmation; Potency, µM (doses to about 57.5 µM), for inactives: at the top dose activity change, negative = inhibition, usual class: inhibitors; actives 5% (n = 1,500); purified Giardia aldolase enzyme activity, qHTS; shares compounds with Giardia FBPA inh-1; note: % is set by controls: 0 for no effect and ±100 for the full control effect; nearly all actives have a fitted effect of over 45% in size
Rabbit FBPA inh – qHTS Assay for Inhibitors of Fructose-1,6-bisphosphate Aldolase from Giardia Lamblia: Rabbit FBPA Selectivity; Potency, µM (series often up to 57.5 µM), without a hit: at the top dose activity, negative = inhibition, usual class: inhibitors; Rabbit muscle FBPA enzyme inhibition, selectivity counter-screen; actives 4% (n = 1,500); shares compounds with Giardia FBPA inh-1; AID 2794, 2010; note: % is set by controls: 0 for no effect and ±100 for the full control effect; nearly all actives have a fitted effect of over 60% in size
GAPDH counter – qHTS Assay for Inhibitors of Fructose-1,6-bisphosphate Aldolase from Giardia Lamblia: Coupling assay counterscreen confirmation; shares compounds with Giardia FBPA inh-1; GAPDH coupling enzyme counterscreen, biochemical, qHTS; Potency, µM (highest dose often 57.5 µM), for the others: at the highest dose activity change, negative = inhibition, hits mostly inhibitors; actives 6% (n = 1,500); AID 2795, 2010; note: % is set by controls: 0 for no effect and ±100 for the full control effect; nearly all actives have a fitted effect of over 55% in size
* marks the source's active call; other numbers are inactive results; u = inconclusive; x = no result given; [ ] = remark or other dose. In the library only some 1.2% were active in any assay of this set; here they are far more common. Unless noted, calls come from the whole dose curve; as a rule, active = well fitted curve in the direction sought with a large enough effect; inconclusive = small, poorly fitted or top-dose-only effect, or another doubt; inactive = no such curve, though single readings can be large; an effect the other way counts as inactive or inconclusive. Potency is the fitted concentration of half-maximal effect.

SMILES	Giardia FBPA inh-1	TbPYK inhibitor	NS1 inh	LmPK inh	AMA1 RON2 block	Giardia growth	Mammalian tox	Giardia FBPA inh-2	Rabbit FBPA inh	GAPDH counter
CCOC(=O)C1CCCN(C/C=C/c2ccccc2)C1 (stereo unspecified)	16µM*	3%	8%	-2%	-13%	67%	14%	11%	10%	-1%
COc1cccc(/C=N/n2c(-c3cc(C)[nH]n3)n[nH]c2=S)c1O	5.6µM*	u	-3%	2%	91%	u	18%	-20%	u	-9%
COC(=O)C1(C)C=C2C(=C(c3ccccc3)C(=O)C2C)CN1 (stereo unspecified)	-25%	x	x	x	x	x	x	x	x	x
Cc1cccc(N=Nc2ccc(O)c3ncccc23)c1	x	-19%	-72%	-11%	u	x	x	-20%	-18%	-13%
CCN(CC)S(=O)(=O)c1cc(OC)ccc1N=Nc1ccc(O)c2ncccc12	u	-14%	3%	-9%	-78%	-14%[38.3 µM]	29µM*	u	-19%	u
CC(C)(C)c1ccc(S(=O)(=O)NCc2ccc3c(c2)CCN3C(=O)c2ccccc2)cc1	x	-3%	x	x	x	x	x	x	x	x
COc1cc(O)c2c(=O)cc(-c3ccc(OC)c(-c4c(O)cc(O)c5c(=O)cc(-c6ccc(O)cc6)oc45)c3)oc2c1	4%	x	x	x	x	x	x	x	x	x
CC1=NN(C(N)=S)C(=O)C1N=Nc1ccccc1C(=O)O (stereo unspecified)	14µM*	-3%	u	5%	86%	-14%[10.4 µM]	-9%	3%	6%	9%
Cn1c(NN=O)nc2ccccc21	7.9µM*	-14%	7%	0%	-5%	-22%	16µM*	0%	-2%	2%
NC(=O)c1ccc[n+]([C@@H]2OC(COP(=O)([O-])OP(=O)(O)OCC3OC(n4cnc5c(N)ncnc54)C(OP(=O)(O)O)C3O)C(O)C2O)c1 (stereo partly specified)	-24%	x	x	x	x	x	x	x	x	x
CCc1ccc(NC(=S)Nn2cnnc2)cc1	-25%	u	x	-5%	18%	x	x	x	x	x
COc1ccc(CCNC(=O)C(=O)NCC(c2ccco2)S(=O)(=O)c2ccc(F)cc2)cc1 (stereo unspecified)	x	-1%	x	x	x	x	x	x	x	x
C=CCOC(=O)C1(C(NC(=O)OC)c2ccccc2)C(=O)Cc2ccccc21 (stereo unspecified)	-2%	x	x	x	x	x	x	x	x	x
CC(C)C1C(=O)N(Cc2cn(CCC3OCCCO3)nn2)CCS(=O)(=O)N1Cc1ccc(-c2cccc(N(C)C)c2)cc1 (stereo unspecified)	x	-6%	x	x	-24%	x	x	x	x	x
O=C(N/N=C/C=C/c1ccco1)c1cnccn1	20µM*	-6%	5%	11%	21%	3%[10.4 µM]	12%	u	-11%	u
O=[N+]([O-])c1ccc(COc2ccc(-c3[nH]ncc3-c3ccc(Cl)cc3)c(O)c2)cc1	15%	-2%	20%	6%	34%[11.6 µM]	x	x	x	x	x
CCOC(=O)C1CCCN(C(=O)c2ccc3c(c2)N(Cc2cccc(Cl)c2)C(=O)c2ccccc2S3(=O)=O)C1 (stereo unspecified)	x	-1%	x	x	x	x	x	x	x	x
C=C1C2(C(=O)NCc3ccco3)CCC(C2)C1(C)C (stereo unspecified)	-2%	2%	0%	2%	-6%	x	x	x	x	x
Cc1ccc(NC(=O)CN(C)CC(=O)Nc2ccccc2Oc2ccccc2)cc1	13µM*	11%	x	-14%	-3%	-26%	-5%	-1%	-3%	3%
CO[C@H]1COC(=O)[C@H](C)NC(=O)[C@@H](C)COC(=O)[C@H]2CCCN2C(=O)C/C=C\[C@H]1C	2%[12.9 µM]	x	x	x	x	x	x	x	x	x
O=C(N/N=C/c1ccccn1)c1ccco1	20µM*	7%	-15%	1%	50%	-13%	-1%	-2%	-3%	-5%
CCc1nnc(N/N=C/c2cc(C)c(C)cc2C)n1N	13µM*	-2%	-69%	-2%	33%	17%	-4%	-24%	-8%	-5%
COc1ccc(CCN(C)C(=O)C2CCCN(C3CCN(Cc4ccccc4)CC3)C2)cc1OC (stereo unspecified)	18µM*	8%	0%	-3%	u	u	0%	-6%	-6%	6%
O=C(NN=Cc1ccc(O)c(O)c1)c1ccccc1	x	15%	x	x	9%	x	x	x	x	x
Cc1cccc(C)c1NC(=O)CN(C)CC(=O)Nc1ccccc1Oc1ccccc1	-6%	-26%	x	-3%	35%	x	x	x	x	x
SMILES	Giardia FBPA inh-1	TbPYK inhibitor	NS1 inh	LmPK inh	AMA1 RON2 block	Giardia growth	Mammalian tox	Giardia FBPA inh-2	Rabbit FBPA inh	GAPDH counter
CC(C)C1=CC2=CC[C@@H]3[C@](C)(CCC[C@@]3(C)C(=O)O)[C@H]2CC1	x	0%	x	x	x	x	x	x	x	x
CC(=O)O[C@H]1CC[C@@]2(C)C(=CCC3C2CC[C@]2(C)C(c4cccnc4)=CCC32)C1 (stereo partly specified)	x	-2%	x	x	x	x	x	x	x	x
CC(=O)/C(=C\c1ccccc1)CC(=O)O	0%	x	x	x	x	x	x	x	x	x
CC(=O)c1ccc(NC(=S)NC(=O)c2c(Cl)c(C)nn2C)cc1	6.3µM*	3%	1%	4%	58%	u	17%	10%	14%	1%
COc1cc(CN2CCN(C(=O)CC(C)C)CC2)cc(OC)c1O	16µM*	8%	-5%	-8%	-21%	u	-19%	4µM*	u	-7%
CC(=O)OC[C@@]12C(=O)[C@@H](O)[C@@H](C)[C@]3(C[C@@H](c4ccoc4)O[C@@H]3OC(C)=O)[C@H]1CCC[C@]21CO1	-1%	x	x	x	x	x	x	x	x	x
Cc1ccc(C)n1-c1nc(=S)[nH][nH]1	18µM*	u	15%	14%	43%	-3%[10.4 µM]	-8%	2%	-22%	-21%
COc1cc(N=c2ssnc2Cl)cc(OC)c1	16µM*	28µM*	-31%	-22%	3%	-3%[10.4 µM]	-9%	-3%	-11%	16%
NC(=S)NNc1cccc(Cl)c1	13µM*	-3%	-54%	4%	56%	48%	8%	-16%	-5%	-7%
